# Compound activity (PubChem BioAssay)
# KCNQ2 block – rat KCNQ2 potassium channel inhibitors, primary screen, cell-based, CHO-K1, FluxOR thallium flux, B-score | Potassium voltage-gated channel subfamily KQT member 2 (Rattus norvegicus), O88943 | 20 min; active compounds read low | B-score at 10 µM | 310,000 compounds, 1.1% hits;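 active = fluorescence ratio B-score at most minus 3 library SDs, with starting brightness B-score within 2 library SDs, cut at about -5.5 in these data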
# Target sequence (O88943 whole entry, looked up): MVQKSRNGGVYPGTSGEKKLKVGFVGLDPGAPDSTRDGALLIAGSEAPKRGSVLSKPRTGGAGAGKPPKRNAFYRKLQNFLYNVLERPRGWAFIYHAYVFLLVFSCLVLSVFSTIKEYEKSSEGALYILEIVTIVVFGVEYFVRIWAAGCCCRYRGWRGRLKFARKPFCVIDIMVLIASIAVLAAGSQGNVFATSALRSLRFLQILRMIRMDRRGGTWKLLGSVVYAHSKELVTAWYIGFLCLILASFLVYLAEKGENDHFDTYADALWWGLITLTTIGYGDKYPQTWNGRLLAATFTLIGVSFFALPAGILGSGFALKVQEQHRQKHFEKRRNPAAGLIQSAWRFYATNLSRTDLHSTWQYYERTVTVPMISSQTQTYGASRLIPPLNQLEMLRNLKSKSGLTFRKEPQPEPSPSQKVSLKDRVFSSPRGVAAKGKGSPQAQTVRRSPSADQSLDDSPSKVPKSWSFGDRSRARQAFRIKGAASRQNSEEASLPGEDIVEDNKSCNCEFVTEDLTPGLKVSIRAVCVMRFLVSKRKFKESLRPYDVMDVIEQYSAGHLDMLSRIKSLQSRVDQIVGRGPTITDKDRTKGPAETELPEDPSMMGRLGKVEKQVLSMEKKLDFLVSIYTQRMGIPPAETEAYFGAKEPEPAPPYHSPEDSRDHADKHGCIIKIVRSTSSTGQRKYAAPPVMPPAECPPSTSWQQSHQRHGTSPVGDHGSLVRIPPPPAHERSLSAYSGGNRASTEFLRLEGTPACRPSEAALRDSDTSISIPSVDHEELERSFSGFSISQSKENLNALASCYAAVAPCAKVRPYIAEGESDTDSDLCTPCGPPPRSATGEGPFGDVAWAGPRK
# KCNQ2 enhance – potentiators of rat KCNQ2 potassium channel. Potassium voltage-gated channel subfamily KQT member 2 (Rattus norvegicus), O88943. CHO-K1 KCNQ2, FluxOR thallium flux fluorescence; active compounds read high. B-score at 10 µM. 310,000 compounds, 0.54% hits;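 active = fluorescence ratio B-score at least 3 SD of library B-scores, with initial fluorescence B-score within 3 of them, cut at about 5.3 in these data; same plate scores as AID 2156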;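 also: B-score of peak minus minimum over baseline fluorescence ratio after K+ and Tl+ stimulus; positive B-score means potentiation of KCNQ2 with more thallium influx and brighter signal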
# * marks the source's active call; other numbers are inactive results; i = inactive; / = no result shown. The list is not random: actives were taken first. Their share in the collection is about 1.6%.
SMILES,KCNQ2 block,KCNQ2 enhance
CCc1nc(N(CC)CC)c2oc3ccccc3c2n1,i,/
Cc1cccc(N2CCN(C(=O)c3ccccc3OCc3c(C)noc3C)CC2)c1C,i,/
COc1ccc(-c2cc(C(F)(F)F)n3nc(C(=O)NCc4ccco4)cc3n2)cc1OC,-5.57*,-5.57
Cc1cc(Cl)ccc1OCC(=O)Nc1ccccc1N1CCOCC1,i,/
Cc1cc(OCC(=O)NC(C)c2ccccc2)ccc1[N+](=O)[O-] (stereo not given),i,/
COc1cccc(N2CCN(c3ncnc4c3[nH]c3ccccc34)CC2C)c1 (stereo not given),-11.1*,-11.1
COc1ccc(C)cc1Nc1n[n+](-c2ccccc2)c(-c2c(Cl)cccc2Cl)s1,-6.47*,-6.47
CCOc1ccccc1NC(=O)c1cccc2ccccc12,-5.55*,-5.55
COc1ccc(C(C)=O)cc1CSc1nc2ccccc2c(=O)n1-c1cccc(C)c1,-6.66*,-6.66
Cc1cccc2c3nc4ccccc4nc3n(CCCN3C(=O)c4ccccc4C3=O)c12,i,/
COc1nc(OC)nc(Oc2ccc(Cl)cc2[N+](=O)[O-])n1,i,/
C=CCOC(=O)/C(=C\c1ccccc1)NC(=O)c1ccc(C)cc1,i,/
FC(F)(F)c1ccc(-c2csc(-c3ccno3)n2)cc1,i,/
O/N=C/c1ccc(OCc2ccccc2)c(Br)c1,i,/
CCOC(=O)c1nn(-c2ccc(F)cc2)c(=O)cc1OCC(=O)Nc1ccc(OCC)cc1,i,1.84
COC(=O)Cc1ccc(N(Cc2ccccc2F)S(=O)(=O)c2ccc(C)cc2)cc1,-6.62*,-6.62
CCOc1ccc(NC(=O)c2c[nH]n3c(=O)cc(C4CCN(C(=O)OC(C)(C)C)CC4)nc23)cc1,i,8.55*
Cc1c(C(=O)N2CCOCC2)sc(NC(=O)C(C)C)c1C#N,i,0.44
C=C(C)C1CCC(C)=C1COC(=O)Nc1ccccc1 (stereo not given),-5.89*,-5.89
O=C(CN(Cc1ccccc1)C(=O)c1cc2c(s1)CCC2)NCc1cccs1,i,/
COc1ccc(-c2cc(C(=O)NCC3CCCO3)c3cc(C)ccc3n2)cc1 (stereo not given),-5.58*,-5.58
Cc1ccc2nc(-c3ccccn3)cc(C(=O)N3CCN(c4ncccn4)CC3)c2c1,i,0.46
Cc1ccc(-c2c(C(=O)NCc3ccc(F)cc3)oc(=O)c3ccccc23)cc1,i,9.22*
CCOc1ccc(C(C)NC(=O)C2CCCC2)cc1 (stereo not given),i,1.54
O=C(C[n+]1ccccc1)N/N=C/c1ccco1,i,0.64
SMILES,KCNQ2 block,KCNQ2 enhance
Cc1ccc(CSc2nc3ccsc3c(=O)n2Cc2ccccn2)cc1,-6.21*,-6.21
Cc1cc(C)c2c(=O)n(CC(=O)NCCCN3CCN(c4ccccc4F)CC3)sc2n1,-9.95*,-9.95
CCOC(=O)C1CCCN(C(=O)c2cc(Nc3ccc(OC)c(OC)c3)nc3ccccc23)C1 (stereo not given),i,/
CCOc1ccccc1NC(=O)C(OC(=O)c1cc(C)oc1C)c1ccccc1 (stereo not given),-5.82*,-5.82
O=C(NCCS(=O)(=O)N1CCN(c2cccc(Cl)c2)CC1)c1cc(=O)c2ccccc2o1,i,/
O=C(c1cccc(C(F)(F)F)c1)N1CCc2c([nH]c3ccccc23)C1C(F)(F)F (stereo not given),i,2.51
CCCCS(=O)(=O)/C=C\C=C/S(=O)(=O)CCCC,i,6.71*
Oc1ccc(-c2nc3ccccn3c2NCc2ccco2)cc1,-5.77*,-5.77
CCOC(=O)c1nnn(CC(=O)N2N=C(c3ccccc3)CC2c2ccccc2)c1C(=O)OCC (stereo not given),i,0.62
CCOC(=O)[C@@H]1[C@H]2COc3ccccc3[C@H]2N2C(=O)N(c3ccc(Cl)cc3)C(=O)[C@@]12C,i,/
COc1ccc(-c2n[nH]c(C)c2-c2cnn(-c3ccccc3)c2)c(O)c1C,i,/
COc1ccccc1NC(=O)c1cc(C)oc1C,i,/
COC(=O)c1cccc(C#CC(NP(=O)(c2ccccc2)c2ccccc2)c2ccccc2)c1 (stereo not given),-6.33*,-6.33
O=C(Nc1c2c(nn1-c1ccc(F)cc1)CS(=O)C2)c1ccc(Br)o1 (stereo not given),i,0.96
Cc1cc(Nc2ccccc2)c2c([N+](=O)[O-])ccc(C)c2n1,-7.35*,-7.35
O=C(Cn1c(=O)n(Cc2ccco2)c(=O)c2c3c(sc21)CCCCC3)Nc1ccccc1,i,/
O=C(CSc1ccc(F)cc1)NC12CC3CC(CC(C3)C1)C2,i,/
COc1ccc(OC)c(S(=O)(=O)N2CCC(C(=O)NCc3cccnc3)CC2)c1,i,/
OCCNCc1ccc(-c2ccccc2)cc1,i,1.03
CCn1c(=O)c([N+](=O)[O-])c(NCCN(C)C)c2ccccc21,i,/
CCc1ccc(N(CC)C(=O)c2cn(C)c(=O)c3ccccc23)cc1,i,0.61
CC12CCC(=O)N1C(C(=O)Nc1nc3ccc(Cl)cc3s1)CS2 (stereo not given),-6.01*,-6.01
CCC1CCCCN1C(=S)NC(=O)c1ccc([N+](=O)[O-])cc1 (stereo not given),i,7.84*
O=C(Nc1ccc(F)c(F)c1)c1cnc(-c2ccccc2)nc1-c1ccccc1,-5.62*,-5.62
O=C(CSc1cn(CCNC(=O)c2ccccc2F)c2ccccc12)NCC1CCCO1 (stereo not given),i,0.75
SMILES,KCNQ2 block,KCNQ2 enhance
CCOc1cc(C)c(C(C)C)cc1S(=O)(=O)n1cnc(C)c1,i,8.66*
Cc1scc(-c2n[nH]c(=S)n2C(C)c2ccccc2)c1C (stereo not given),i,/
Cc1oc2cc3oc(=O)c(CCC(=O)NCc4ccccn4)c(C)c3cc2c1C,i,0.09
COc1ccccc1CNC(=O)[C@H](Cc1c[nH]c2ccccc12)NC(=O)[C@@H]1Cc2ccccc2CN1,-6.79*,-6.79
O=C(O)CCC(=O)N1CCN(c2cccc(Cl)c2)CC1,i,0.8
O=C(CSc1nc(C2CC2)nc2ccccc12)N1c2ccccc2Sc2ccccc21,-6.1*,-6.1
CCCCC1=CC2=C(c3ccco3)C(=O)C(C)(OC(=O)c3ccc(OC)cc3)C(=O)C2=CN1c1ccccc1 (stereo not given),i,/
CCCCN(C)Cc1c(C(=O)N2CCc3ccccc3C2)nc2ccc(Cl)cn12,-5.64*,-5.64
O=C(Nc1cccnc1)OC1CCCC1,i,0.26
Cc1ccc2nc(-c3cccc(Br)c3)cc(C(=O)NC3=NCCS3)c2c1,-7.28*,-7.28
CCCNC(=O)c1ccc(N2CCC3(CC2)CC(c2ccccc2)=NO3)c(NC(=O)c2ccc(Br)cc2)c1,i,/
Oc1ccc(N=Nc2cccc(Cl)c2)cc1C=Nc1ccc(N2CCOCC2)cc1,i,1.44
CCOc1ccc(S(=O)(=O)N2CCOCC2)cc1NC(=O)CSC(=S)N1CCCC1,i,/
O=C(CCCC1=NS(=O)(=O)c2ccccc2N1)Nc1ccccc1,i,0.4
COc1cccc(CNc2cccc3cccnc23)c1O,i,/
Oc1c(Cl)cc(Cl)cc1/C=N/Nc1ncc(Br)cn1,i,/
COc1ccc(CCNC(=O)c2cc3cc(F)ccc3nc2C)cc1OC,i,/
O=C(COC(=O)C1CCC(=O)N1)Nc1ccccc1Br (stereo not given),i,0.74
Cc1ccc(C)c(NS(=O)(=O)c2ccc(-c3cnc(C4CC4)o3)cc2)c1,-6.8*,-6.8
O=C1[C@@H]2Cc3c([nH]c4ccccc34)C(c3cccc([N+](=O)[O-])c3)N2C(=O)CN1C1CCN(Cc2ccccc2)CC1 (stereo not given in full),i,/
